Rows were chosen to be rich in hits. Some 2.8% of all compounds tested hit in one or more screens of this group.
IDE act – human IDE activators in live cells, primary screen, fluorescence polarization, HEK cells, FAbeta-B substrate | AID 493087, 2011 | Insulin-degrading enzyme (Homo sapiens), P14735 | FAbeta-B cleavage; 0% vehicle, 100% cell-free pure enzyme wells | 340,000 compounds, 0.073% hits | activation, % at 5.96 µM;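 active = activation above the mean of all tested compounds plus 3 SD, set per screening campaign, cut at about 17% in these data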
Target sequence (P14735 whole entry, looked up): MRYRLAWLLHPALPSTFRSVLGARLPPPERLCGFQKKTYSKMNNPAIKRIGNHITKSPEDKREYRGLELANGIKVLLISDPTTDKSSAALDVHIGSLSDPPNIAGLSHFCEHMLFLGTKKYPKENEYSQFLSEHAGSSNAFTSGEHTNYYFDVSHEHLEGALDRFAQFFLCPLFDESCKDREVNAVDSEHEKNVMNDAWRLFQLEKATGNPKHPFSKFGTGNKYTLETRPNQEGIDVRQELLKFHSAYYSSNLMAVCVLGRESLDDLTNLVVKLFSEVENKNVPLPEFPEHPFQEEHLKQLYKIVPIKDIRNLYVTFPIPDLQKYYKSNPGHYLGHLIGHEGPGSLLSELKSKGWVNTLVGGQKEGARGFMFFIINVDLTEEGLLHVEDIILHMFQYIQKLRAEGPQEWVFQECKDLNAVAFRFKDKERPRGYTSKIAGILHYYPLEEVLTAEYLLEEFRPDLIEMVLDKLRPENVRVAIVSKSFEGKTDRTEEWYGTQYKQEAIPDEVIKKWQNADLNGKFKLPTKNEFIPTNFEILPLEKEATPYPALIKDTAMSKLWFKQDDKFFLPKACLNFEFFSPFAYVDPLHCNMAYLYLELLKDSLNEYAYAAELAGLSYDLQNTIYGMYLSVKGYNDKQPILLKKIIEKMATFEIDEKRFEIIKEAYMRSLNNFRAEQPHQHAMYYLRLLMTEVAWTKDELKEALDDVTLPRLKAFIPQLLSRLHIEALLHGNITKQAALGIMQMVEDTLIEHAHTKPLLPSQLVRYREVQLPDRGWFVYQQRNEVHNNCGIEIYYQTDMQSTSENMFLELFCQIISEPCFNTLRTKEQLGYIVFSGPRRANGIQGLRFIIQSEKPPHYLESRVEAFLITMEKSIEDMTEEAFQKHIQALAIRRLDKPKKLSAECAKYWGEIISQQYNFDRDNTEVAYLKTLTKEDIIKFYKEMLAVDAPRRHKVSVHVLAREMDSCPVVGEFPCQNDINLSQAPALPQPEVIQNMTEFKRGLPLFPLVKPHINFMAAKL
PP5 primary – PP5 phosphatase inhibitors, primary screen, biochemical, fluorescence; Serine/threonine-protein phosphatase 5 (Homo sapiens), P53041; purified PP5c, OMFP substrate fluorescence; inhibition, % at 6.7 µM; 320,000 compounds, 0.18% hits; AID 1987, 2009;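 active = inhibition above the campaign's mean inhibition across all tested compounds plus 3 SD, cut at about 9.5% in these data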;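 note: 0% = DMSO only and 100% = 100 µM cantharidin control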
PP1 counter – PP1-alpha phosphatase inhibitors, primary screen, counter-screen for PP5 inhibitor project, biochemical, fluorescence, OMFP substrate, single point. Serine/threonine-protein phosphatase PP1-alpha catalytic subunit (Homo sapiens), P62136. AID 2235, 2010. 320,000 compounds, 0.9% hits. inhibition, % at 6.7 µM. purified PP1alpha;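 active = inhibition above the mean inhibition of all tested compounds plus 3 SD, computed separately for each screening campaign, cut at about 15% in these data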
SKKanGAS inh – S. pyogenes SKKanGAS growth inhibitors in kanamycin, primary screen, streptokinase expression inhibitor project, SKKanGAS strain, BacTiter-Glo luminescence | inhibition, % at 7.5 µM | 300,000 compounds, 1.3% hits | 6 h;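 active = mean replicate score, as percent of positive control median, at least 50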;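 note: strain carries kanamycin resistance gene driven by streptokinase promoter and grows in 40 µg/ml kanamycin; loss of luminescence reflects streptokinase promoter inhibition or plain growth inhibition; 0% = median of DMSO wells and 100% = positive control at its reference dose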
IDE cell inh – human IDE inhibitors in live cells, primary screen, fluorescence polarization, HEK cells, FAbetaB substrate. Insulin-degrading enzyme (Homo sapiens), P14735. 320,000 compounds, 0.41% hits. inhibition, % at 5.59 µM. FAbetaB cleavage;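 active = percent inhibition above the average of all tested compounds plus 3 SD, set per screening campaign, cut at about 16% in these data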;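 note: IDE supplied by intact live HEK cells; FP after avidin binding of uncleaved biotin substrate so inhibition keeps polarization high; 0% = DMSO wells and 100% = 60 µM reference IDE inhibitor Ii1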
Granule exo inh – LAMP-1 surface exposure blockers, TALL-104 cells – cell-based, flow cytometry, MLPCN library, primary screen; TALL-104 LAMP-1 surface exposure; cells stimulated with thapsigargin and PMA; AID 651702, 2012; inhibition, % at 10 µM; 360,000 compounds, 0.66% hits;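 active = inhibition above about 55%, limit read from the data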
Active calls of the source: *; nt = no result shown.

SMILES	IDE act	PP5 primary	PP1 counter	SKKanGAS inh	IDE cell inh	Granule exo inh
COc1cc(OC)cc(C(=O)Nc2nc(-c3ccccc3)c(-c3ccccc3)o2)c1	-3	4	-2	90*	4	6
Cc1nn(-c2ccccc2)c(C)c1/C=C/C(=O)OCC(=O)Nc1ccc(C(N)=O)cc1	1	1	2	nt	1	-2
Cc1ccc(C)n1-c1sc2c(c1C#N)CCC(C)C2 (centres undefined)	4	1	2	62*	3	1
O=c1[nH]c(C2CCN(S(=O)(=O)/C=C/c3ccccc3)CC2)nc2c1nnn2Cc1ccc(F)cc1	-5	3	17*	26	1	-6
CCN(CC)C(=S)Sc1c(-c2ccccc2)c2cc(Cl)ccc2[nH]c1=O	-3	3	0	92*	3	-1
CCCOc1ccc(/C=N/Nc2ccccc2[N+](=O)[O-])c(O)c1	-3	3	-1	41	2	4
CCOc1ccc(Nc2nc(N(C)c3ccccc3)nc(N)c2[N+](=O)[O-])cc1	6	-1	-2	9	0	-1
O=C1c2ccccc2C(=O)N1SC1CCCCC1	-2	0	-1	-1	2	87*
CCOC(=O)C1=C(c2ccccc2)N=c2s/c(=C\c3cc(OC)c(OC)c(OC)c3)c(=O)n2C1c1cccs1 (centres undefined)	-2	3	0	0	5	4
Nc1c(S(=O)(=O)c2cccc(Cl)c2)c2nc3ccccc3nc2n1/N=C/c1ccc(O)c(O)c1	nt	8	13	95*	2	nt
COc1ccc(S(=O)(=O)N(C)C[C@H]2Oc3c(NS(=O)(=O)c4cn(C)cn4)cccc3C(=O)N([C@H](C)CO)C[C@@H]2C)cc1	3	nt	nt	nt	2	-3
Cc1cccc(NC(=S)N=Nc2c(O)[nH]c3ccccc23)c1	-2	0	3	97*	-4	-3
CN(C)/C=C1\C=C2C(=O)c3ccccc3N2C1=O	46*	-89	-84	19	12	-6
CCc1cc(C(=O)N2CCN(S(=O)(=O)c3ccccc3F)CC2)sc1C	-1	2	-4	nt	7	0
COC(=O)C1=C(C)N(Cc2ccco2)C(=O)/C1=C\c1ccc(N(C)C)cc1	-2	1	-3	-1	-2	-3
COc1ccc(/C=C/C(=O)NC(=S)NNC(=O)Cc2cccs2)cc1	3	0	20*	109*	5	-1
O=C1N/C(=N\N=C\c2cccs2)SC1Cc1cccc(Cl)c1 (centres undefined)	0	2	10	-16	2	0
Cc1csc(SCC(=O)NCc2ccccc2Cl)n1	6	1	4	-16	2	1
O=C1NN(c2ccccc2)C(=O)/C1=C/c1ccc(-c2ccc(C(=O)O)cc2)o1	2	2	-2	11	2	1
COc1ccc(NC(=O)COc2ccccc2C)cc1S(=O)(=O)N1CCCCC1	2	4	-4	-2	1	-1
COc1ccc2c(c1)CC/C(=C\Nc1ccc3c(c1)OCO3)C2=O	-4	5	1	-5	2	101*
CCOc1ccccc1N(CC)C(=O)c1cc2c(s1)-c1ccccc1S(=O)(=O)C2	nt	nt	nt	nt	nt	-2
Cc1cc(/C=C2\SC(=S)NC2=O)c(C)n1-c1cccc(O)c1	-6	4	8	82*	13	-1
O=C(COc1ccc([N+](=O)[O-])cc1)NNC(=S)NC(=O)c1ccc(Br)cc1	-4	-2	3	55*	7	2
CNC(=O)c1nc(C)c(C2(C)CC(c3cccc([N+](=O)[O-])c3)=NO2)s1 (centres undefined)	-1	2	-2	-3	-1	-4
SMILES	IDE act	PP5 primary	PP1 counter	SKKanGAS inh	IDE cell inh	Granule exo inh
Cc1cccc2sc(NC(=O)c3ccc(NS(=O)(=O)c4cccs4)cc3)nc12	2	1	0	79*	-2	0
Cc1ccccc1S(=O)(=O)N1[C@@H](c2ccc(Cl)cc2)C(C(=O)O)=CC[C@H]1c1ccc(Cl)cc1	3	nt	nt	nt	4	2
CCN(C[C@H]1N[C@@](Cc2ccccc2)(C(=O)OC)[C@H]2C(=O)N(C)C(=O)[C@@H]12)S(=O)(=O)c1ccc(OC)cc1	2	nt	nt	nt	7	1
O=C(Nc1nccs1)c1sc2cc(Cl)ccc2c1Cl	-3	0	3	66*	2	4
O=C(c1cc2ccccc2o1)N(Cc1nnc(-c2ccccc2Cl)o1)C1CC1	4	-1	15*	-5	4	0
O=C(NC(CO)C(O)c1ccc([N+](=O)[O-])cc1)C(Cl)Cl (centres undefined)	2	-1	0	104*	6	14
COc1ccc(C=C2NC(=S)NC2=O)cc1	0	nt	nt	nt	nt	-3
O=C(C1CCCN1S(=O)(=O)c1ccc(Cl)cc1)N1CCN(c2ccccc2)CC1 (centres undefined)	1	nt	nt	nt	5	-2
CC(C)CN(C(=O)CSc1nnnn1-c1ccccc1)c1c(N)n(CC(C)C)c(=O)[nH]c1=O	3	3	0	-5	1	2
CCCC(=O)N1CCC1(C)C(=O)Nc1ccc2scnc2c1 (centres undefined)	nt	nt	nt	nt	nt	-5
COC(=O)c1ccccc1S(=O)(=O)N1CCC(C(=O)OCC(=O)c2ccccc2OC)CC1	2	4	-2	-17	6	-3
O=C1/C(=C/Nc2ccc3c(c2)OCO3)CCc2ccccc21	-2	2	0	17	7	98*
O=C(Cn1nc(C(=O)O)c2ccccc2c1=O)Nc1ccc2c(c1)C(=O)c1ccccc1C2=O	nt	-1	-4	20	0	nt
COc1ccc(-c2nc(=S)[nH][nH]2)cc1	-16	3	-2	-4	6	56*
O=C(NC(=S)NNC(=O)c1ccccc1[N+](=O)[O-])c1ccc(Br)cc1	-1	-1	-3	63*	1	-5
COc1ccc(CNC(=O)C[C@@H]2C=C[C@@H](NS(=O)(=O)c3cccc(OC)c3)[C@@H](CO)O2)cc1	nt	nt	nt	nt	nt	4
O=[N+]([O-])c1ccc(N/N=C\c2cccn2-c2ccccc2)nc1	2	4	4	6	7	57*
Cc1cc(/C=N/n2c(COc3ccccc3C)nc3ccccc3c2=O)c(O)c([N+](=O)[O-])c1	4	4	3	52*	4	5
COCCN=C1N[C@@H](c2cccc(C(F)(F)F)c2)C(C(=O)OC)=C(C)N1Cc1ccccc1	2	3	-4	-3	7	-5
CN(CC(=O)Nc1cccc(F)c1)C(=O)C1CCC(C(=O)N(C)CC(=O)Nc2cccc(F)c2)CC1 (centres undefined)	0	nt	nt	nt	nt	-1
O=C1CSc2ccc(S(=O)(=O)CCC(=O)NC3CCCCC3)cc2N1	3	3	-3	5	3	-1
CS(=O)(=O)c1ccc(-c2sc3ccccc3c2C(=O)NCCCN2CCOCC2)cc1	1	nt	nt	nt	3	13

Compound activity (PubChem)
